Bioassay records deposited in PubChem BioAssay by National Center for Advancing Translational Sciences (NCATS).
RGS4 inh: human RGS4 inhibition; AID 504845; P49798; Potency, µM (doses to about 114 µM), for the others: at the top dose activity change, negative = inhibition, hits mostly inhibitors; Transcreener GDP fluorescence polarization, RGS4-accelerated GTP hydrolysis; 390,000 compounds, 0.039% hits; active = well fitted inhibition curve with a large enough effect; inconclusive = small, poorly fitted or top-dose-only effect; inactive = no such curve, though single readings can be large or run the other way; also: potency is read from the fitted curve at half-maximal effect; % is scaled to controls: 0 for no effect and ±100 for the full control effect; nearly all actives have a fitted effect of over 75% in size
Target sequence (P49798 whole entry, looked up): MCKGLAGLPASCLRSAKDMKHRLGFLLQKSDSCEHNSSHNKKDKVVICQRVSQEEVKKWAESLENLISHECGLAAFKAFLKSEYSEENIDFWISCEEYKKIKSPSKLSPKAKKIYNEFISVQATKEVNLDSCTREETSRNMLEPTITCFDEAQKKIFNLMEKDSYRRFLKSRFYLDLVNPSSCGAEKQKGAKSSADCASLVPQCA
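MLSMR compounds (23 nl, pin-transferred) preincubated 10 min at room temperature with a 500nM (2x) first reagent, then RGS4 at 900nM (2x) plus Transcreener GDP mix added; fluorescence polarization (620/688 nm) read before and after 90 min at 30 °C.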
DRD3 agonist: D3 dopamine receptor (human) agonism; D3R DiscoveRx beta-arrestin cells, luminescence, 90 min; max activation, %; 410,000 compounds, 0.58% hits; P35462; in the data active = max activation above about 30%; also: 0% is about no effect
Target sequence (P35462 whole entry, looked up): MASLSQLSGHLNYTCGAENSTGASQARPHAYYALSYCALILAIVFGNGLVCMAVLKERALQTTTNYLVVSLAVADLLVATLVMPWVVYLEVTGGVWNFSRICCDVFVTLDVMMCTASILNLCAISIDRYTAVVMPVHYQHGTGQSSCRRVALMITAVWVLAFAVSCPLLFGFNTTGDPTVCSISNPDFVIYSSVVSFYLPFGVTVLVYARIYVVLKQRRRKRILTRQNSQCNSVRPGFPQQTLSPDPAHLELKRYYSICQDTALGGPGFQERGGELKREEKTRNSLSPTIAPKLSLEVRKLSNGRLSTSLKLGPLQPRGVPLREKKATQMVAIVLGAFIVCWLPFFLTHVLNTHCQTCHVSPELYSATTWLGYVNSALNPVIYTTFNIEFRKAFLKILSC
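Agonist-mode cell screen: cells plated at 1500/well and incubated overnight at 37 °C, then exposed to library compounds for 90 min at 37 °C. Detection reagent was added for 30–60 min at room temperature, and luminescence was read.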
uPA surface inh: blocks generation of uPA at the cell surface; AID 540303; cell surface uPA generation assay, qHTS; 330,000 compounds, 0.31% hits; Potency, µM (top dose mostly 38.3 µM), without a hit: at the top dose activity change, negative = inhibition, most hits filed as inhibitors; active = well fitted inhibition curve with a large enough effect; inconclusive = small, poorly fitted or top-dose-only effect; inactive = no such curve, though single readings can be large or run the other way; tested in mouse RAW 264.7 cells; also: potency is read from the fitted curve at half-maximal effect; % is scaled to controls: 0 for no effect and ±100 for the full control effect; nearly all actives have a fitted effect of over 55% in size
D3 antag: antagonists of human D3 dopamine receptor; P35462; D3R cells, DiscoveRx beta-arrestin luminescence, antagonist mode; active compounds read low; max response, negative = inhibition, %; 360,000 compounds, 2.5% hits; AID 652054; in the data active = max response below about -50%; inconclusive = no clear call, values can overlap the other calls; also: % is scaled to controls: 0 for no effect and ±100 for the full control effect
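Cells expressing the human receptor were seeded at 1500 cells/well, incubated overnight at 37 degrees C in 5% CO2, then exposed to library compounds with dopamine controls for 90 minutes at 37 degrees C before luminescent detection.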
Starred values were filed as active, the others as inactive; ? = inconclusive; . = not tested or not shown; ! = not confirmed by another sample; [ ] = remark or other dose. Compounds with a hit are over-represented: about 3.1% of the library has one in this group of screens.

SMILES	RGS4 inh	DRD3 agonist	uPA surface inh	D3 antag
COc1ccc(-n2nc3ccc(NC(=O)c4ccc(C#N)cc4F)cc3n2)cc1Cl	-10%	7	.	.
CCOC(=O)C(C)Oc1ccc2c(CC)cc(=O)oc2c1C (configuration not stated)	12%	0	-6%	-15
COC(=O)[C@@H]1OC(=O)[C@H]2O[C@@]23[C@@]1(C)CC[C@@H]1[C@@]2(C)C=CC(=O)OC(C)(C)[C@@H]2CC(=O)[C@]13C	5%	46*	-9%	0
Cc1ccccc1C(=O)Nc1ccccc1C(=O)OCc1cc(=O)n2nc(C3CC3)sc2n1	7%	1	.	.
O=C(CSCn1nnc2c(=O)[nH]c(Cc3ccc(F)cc3)nc21)Nc1cccc(C(F)(F)F)c1	-16%	4	.	.
CSc1ccc(S(=O)(=O)Nc2c(C)cccc2C)cc1	-3%	-9	-3%	-166*
COc1ccc(-c2nnc(SCC(=O)Nc3cc(OC)ccc3OC)nc2-c2ccc(OC)cc2)cc1	29%	1	.	.
CCOC(=O)CC(NC(=O)CCc1c(C)nc2c(-c3ccccc3)c(C)nn2c1C)c1ccc(OC(C)C)cc1 (configuration not stated)	-1%	36*	.	.
Cc1ccc(NC(=O)CCn2c(=O)c3cccn3c3ccccc32)c(Cl)c1	38%	-2	.	.
COc1ccc(CNC(=O)CCc2c(C)c3ccc(OC)c(C)c3oc2=O)cc1OC	13%	7	.	.
CCCCNC(=O)c1onc(CSc2ccccc2)c1C(=O)NCCCC	-1%	42*	3%	0
CCc1ccc(-c2[nH]c3c(c2-c2c(-n4cccc4)n(C)c(=O)n(C)c2=O)c(=O)n(C)c(=O)n3C)cc1	25%	-3	.	.
CC(=O)N1c2ccc(S(=O)(=O)NCCC(=O)Nc3ccc(Br)c(C)c3)cc2CC1C (configuration not stated)	3%	-4	.	.
COc1ccccc1NC(=O)C1=C(C)Nc2nc(SCc3ccccc3Cl)nn2C1c1cccnc1 (configuration not stated)	5%	-10	.	.
COc1cc(C(=O)OCC(=O)NCCC2=CCCCC2)cc(OC)c1OC	-5%	-5	13%	12
O=C(CCC1COc2ccccc2O1)Nc1cccnc1 (configuration not stated)	-22%	33*	.	25
CN[C@@H]1[C@@H](O[C@H]2O[C@H](CO)[C@@H](N)[C@H](O)[C@H]2O)O[C@H]2C[C@@H](N)[C@@H](O[C@H]3[C@H](O)[C@@H](O)[C@H](N)C[C@@H]3N)O[C@@H]2[C@@H]1O	.	5	.	.
COc1ccc(-c2cc(C(=O)Nc3ccc(C)c(C)c3)no2)cc1	-29%	1	-13%	26
CCOc1ccc(N(CC)S(=O)(=O)N2CCCC(C(=O)NCc3ccccc3OCC)C2)cc1 (configuration not stated)	-18%	-11	.	.
Cc1ccccc1NC(=O)c1ccc(F)c(S(=O)(=O)N(C)C2CCCCC2)c1	6%	-3	.	.
c1ccc(N2CCN(Cc3nnc(-c4ccc5c(c4)OCO5)o3)CC2)cc1	-8%	37*	.	.
COc1ccc2cc(C(=O)Nc3ccc(Cl)cc3)sc(=O)c2c1OC	-8%	-29	-2%	-69*
Cc1cc(C(C)(C)C)ccc1OCCn1ccnc1	-36%	2	0%	-64*
CC1=CC(=O)C(C(C)C)=C/C1=N/OS(=O)(=O)c1ccccc1	-49%	1	4µM*	-79*
CCCCC(O)CN1CCC(c2ccccc2)CC1 (configuration not stated)	21%	2	-5%	-57*
SMILES	RGS4 inh	DRD3 agonist	uPA surface inh	D3 antag
CCCCC(Sc1nc2cc3c(cc2c(=O)n1CCCC(=O)NCc1ccc(OC)cc1)OCO3)C(=O)OCC (configuration not stated)	17%	-13	.	.
CCc1nnc(NC(=O)c2ccc(S(=O)(=O)N(CC)Cc3ccccc3)cc2)o1	-9%[11.4 µM]	8	-10%	-99*
CN(Cc1ccccc1)C(=O)C1CCN(S(=O)(=O)Cc2ccccc2)CC1	13%	4	.	.
S=C(NCCN1CCOCC1)Nc1ccc(-c2nc3ccccc3[nH]2)cc1	-38%	-9	10µM*	-20
COc1ccc(OC)c(NC(=O)c2nc(S(=O)(=O)Cc3ccccc3)ncc2Cl)c1	-37%	-38	8%	-104*
COc1ccccc1NC(=O)Nc1ccnn1C1CCCCC1	-6%	2	9%	7
CN(CC1CCN(CCc2cccc(C(F)(F)F)c2)CC1)C(=O)c1ccc(F)cc1F	-19%	-27	-10%	-69*
Cc1ccc2c(c1)COc1c3ccc(C(=O)N[C@@H](CO)C(C)C)cc3nn1-2	15%	0	?	0
O=S(=O)(c1ccc(NC(=S)N/N=C/c2ccc(O)c(O)c2)cc1)N1CCOCC1	-8%	1	-7%	-1
O=c1cc(-c2ccccc2Cl)oc2cc(O)cc(O)c12	-11%	1	12%	-11
CSc1ccc(CN2CCC2(C)C(=O)NC2CCN(Cc3ccccc3)CC2)cc1 (configuration not stated)	.	-19	.	-111*
Cc1ccc(C2c3[nH]c4ccccc4c3CCN2C(=O)CCc2ccccc2)cc1 (configuration not stated)	20%	4	.	.
COc1ccc(OC)c(CC(=O)Nc2ccc3c(c2)c(=O)n(C)n3Cc2cccc(C(F)(F)F)c2)c1	.	-19	.	-52*
O=C(c1ccc(Br)o1)N1CCN(C/C=C/c2ccccc2)CC1	-11%	-10	3%	-69*
CCC(C)NCCOCCOc1ccc(Cl)c(C)c1C (configuration not stated)	12%	-13	3%	-64*
CCC1CC=CC2C1C(=O)N(Cc1ccccc1)C2c1cccc([N+](=O)[O-])c1 (configuration not stated)	-6%	.	.	.
Cc1cccc(NC(=O)CCS(=O)(=O)c2cc(Br)cc3c2N(C(=O)C2CC2)CC3)c1	-22%	-8	.	.
Cc1ccc(NC(=O)/C=C/c2ccco2)cc1S(=O)(=O)N1CCCCCC1	-19%	-1	0.89µM*	1
Cc1cc(Cl)ccc1NC(=O)C1CCN(c2nnc(-n3c(C)ccc3C)s2)CC1	-14%	-17	.	.
CCCCOc1ccc(C(=O)NCC2(N3CCN(C)CC3)CCCCC2)cc1	40%	1	.	.
COc1ccc(S(=O)(=O)N2c3ccc(Cl)cc3[C@@](O)(c3ccccc3Cl)[C@H]2C(=O)N2CCC[C@@H]2C(N)=O)cc1OC	.	4	.	.
COc1cc(C2CC(=O)Oc3c(C(CCN4CCCC(C)C4)c4ccc(N(C)C)cc4)c(OC)cc(OC)c32)cc(OC)c1OC (configuration not stated)	28%	-75	-13%	-71*
C#CC(C)(CC)NC(=O)c1cc2c(n(-c3ccc(Cl)cc3)c1=O)CC(C)(C)CC2=O (configuration not stated)	-13%	8	.	.
OCC[C@@H]1C[C@H](O)[C@@H](O)[C@@]2(OCc3ccccc32)O1	-26%	20	6%	40
CCC(=O)Nc1ccc(C(=O)Cn2ncc(Cl)c(Cl)c2=O)cc1	-10%	-9	7.9µM*	?
Cc1cc(Cn2nc(C(=O)NCc3cccc(C(F)(F)F)c3)cc2-c2ccccc2)on1	11%	-15	16%	-60*
Cc1sc2ccccc2[n+]1CCC(C)S(=O)(=O)[O-] (configuration not stated)	?	-17	7%	-67*
COc1cccc2c1C(=O)c1c(O)c3c(c(O)c1C2=O)C[C@@](O)(C(C)=O)C[C@@H]3O[C@H]1C[C@H](N)[C@H](O)[C@H](C)O1	?	-59	-75%	-78*
Cc1ccc(NC(=S)NNC(=O)c2cn(C)nc2C)cc1	9%	-6	-3%	-67*
CCc1nnc2c(Nc3ccc(N(CC)CC)cc3C)nc3ccccc3n12	24%	-8	.	.
